± gives the standard deviation of the averaged measurements. The full ranking holds about 25,000 sequences; the median of “ln(normalized median fluorescence intensity)” is about 7.9, and the highest 2% start at about 11. Many of the other results were omitted from the sample, so the highest values are more common in it than they were.

The assay concerns PfAP2-I AP2 domain 3 (GST-tagged). The experiment in a line: gcPBM binding intensity (ln(normalized median fluorescence intensity)); higher = stronger DNA binding. The essentials:
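Binding intensity values are the highest Masliner-normalised natural-log median intensity among replicate spots of either probe orientation. The binding step lasted 1 h in 1× PBS with 1% milk, 0.2 mg/ml BSA, 0.5% salmon testes DNA and 0.03% Triton X-100, using GST-tagged P. falciparum DNA-binding domains expressed in E. coli on an Agilent 4 × 180k array of primer-extended double-stranded 36-bp intergenic genomic probes plus negative controls. Alexa488 anti-GST antibody and a 488 nm scan detected bound protein.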
Turning to “GATTAACAACATATTAGTACATATATTATATATATA [XGTACX_site7646]”, the “gcPBM binding intensity (ln)” value was 8.61 ± 0.23.
The same measure for “ATTAATGATTTTTGTTGTACATTATTAATTTACATT [XGTACX_site544]”: 7.83 ± 0.46.
Next, TGAAGGATATATTCCGTGCACATATAAATATATACA: 11.035 ± 0.007; “AATAAAATAAATATATGTACATATATATAACCATTA [XGTACX_site5549]”: 7.59 ± 0.38; “ATAAATCCATGGGTAGTGCGCATTTTTTTTTTTTTT [GTGCAC_site9732]”: 9.09 ± 0.41.
Next, “CCATTATACACAATATGTACATATATATAATCATTT [XGTACX_site7942]”: 8.04 ± 0.43.
For “TATATTTTTATGTGTGTGCACAAAATAACAAAATAT [GTGCAC_site9596]”, the “gcPBM binding intensity (ln)” value turned out to be 11.1 ± 0.35.
As for “TGCAAAAAATTCCACACACACACACGCATATAAATA [CACACA_site6696]”, the “gcPBM binding intensity (ln)” value stood at 7.95 ± 0.38.
For “AAATTAAAATATAATACACACATAAAAAAAAAATCA [CACACA_site5918]”, the “gcPBM binding intensity (ln)” value was found to be 7.68 ± 0.61.
“CTATTTTAATATTTTACACACCATGTAAAATATATA [CACACA_site5732]”: the “gcPBM binding intensity (ln)” value was found to be 7.97 ± 0.28.
Next, “AAGAAAAGCATAGATGCACACATATATATATATATA [CACACA_site8675]”: 9.485 ± 0.078.
Consider “CCATCTTTTTTACGATGTACAAGTATAAGGTATACG [XGTACX_site2697]”, for which the “gcPBM binding intensity (ln)” value worked out at 7.76 ± 0.46.
As for “TGAACATCATTTTTATGTACACACACATATACGTTG [XGTACX_site3864]”, the “gcPBM binding intensity (ln)” value was 7.96 ± 0.28.
For the sequence “ACTAACATATATTCAACACACATATACCTTCAACCC [CACACA_site3011]”, the “gcPBM binding intensity (ln)” value is 7.94 ± 0.72.
“AGACATAAGATAATTACACACAATACATCCCTATAT [CACACA_site2227]”: the “gcPBM binding intensity (ln)” value was found to be 7.76 ± 0.57.
The same measure for TAAATATATATATAAGTGCATTATATATATATATAA: 11.2 ± 0.57.
The same measure for “TAAAACTTAATATAAACACACAAAAATTAATAAATA [CACACA_site4370]”: 7.62 ± 0.44; for “TATAAGTTGATATATACACACATATATAAATATGTA [CACACA_site7526]”: 7.4 ± 0.4; for TACTATTATAAATATGTGCACTTCAATAATATACTA: 10.4 ± 0.11.
The same measure for “CTAGGTATGCTTTAAACATGCAAAAATACAAATTAC [TGCATGCA_site239]”: 7.97 ± 0.76; for “TAATATAAAGAAATATCAATAATTTGGGCAAATGCC [GTGCAC_negctrl_site621]”: 7.53 ± 0.45.
With “TATCATTTTTTTAAAACACACATAATAATATAAATA [CACACA_site2845]”, the “gcPBM binding intensity (ln)” value amounted to 7.82 ± 0.31.
The same measure for “TTATTTTTCTTTATTGGTACACACGAAAAAAAAATT [XGTACX_site6482]”: 8.03 ± 0.3; for “TCAGATCCATAGAAGGTGCAAATAACAAAAATACAA [GTGCAC_site9610]”: 11 ± 0.43; for “TATTAAATATATATTACATGCAAAAAAAAAAAACAA [TGCATGCA_site705]”: 7.97 ± 0.52.
Next, “TTTTTTTTTTTTAATGCACACAATATATAATATGTA [CACACA_site3694]”: 11.2 ± 0.4.
Next, “TATATATGTGTATAGAGTACACGTTTTTTTTAATAT [XGTACX_site3128]”: 7.71 ± 0.38; “TATAGGTATATATAAGTGCAATATATATGTATATAC [GTGCAC_site9427]”: 10.9 ± 0.41.
As for “ACTAAACGAATAAATTGTACAAAGAAATATATTCAT [XGTACX_site6766]”, the “gcPBM binding intensity (ln)” value is 7.83 ± 0.54.
For the sequence “TATATCATTATATAAACACACAATATGTTTTTTATA [CACACA_site3781]”, the “gcPBM binding intensity (ln)” value amounted to 7.42 ± 0.54.
The same measure for “GAAATAAATATAATATATATATATATATATATATGT [TGCATGCA_negctrl_site216]”: 8.25 ± 0.38; for “AAAGCACCCATGCACACACACAAAGGAAAAGAAAAA [CACACA_site6249]”: 8.32 ± 0.38; for “TATTTTTCCATAAAAATTTATATAGAAACAAATAAT [GTGCAC_negctrl_site103]”: 7.75 ± 0.46.
The same measure for “ATTTTTTCTAATGGGTGTACTGAAACGTATTTTATT [XGTACX_site6573]”: 8.16 ± 0.58; for “TCTAATAAAATAAATACATGCATACATACATACATA [TGCATGCA_site895]”: 7.76 ± 0.63.
The same measure for “ACATTTTTTTTTTTTTTTCTTTTTCTTTTTCTTTTT [CACACA_negctrl_site1295]”: 7.72 ± 0.52.
As for “TTTTTCTTTTTTTGTTGTACATTTTGTAATATTTAC [XGTACX_site4102]”, the “gcPBM binding intensity (ln)” value worked out at 7.9 ± 0.59.
The same measure for “TGTGTTCATATATGCACACGCATATATATTATTGTT [CACACA_site3822]”: 9.1 ± 0.25.
Next, “AAAATTTCTTTTTTTTGTACATATATAATAATATAT [XGTACX_site7107]”: 7.82 ± 0.39.
The same measure for “TTTTTTTTCATTTTATGTACACATAATTTAATATAT [XGTACX_site5768]”: 8.16 ± 0.45; for “TTTAATCATATGTTATATAATAAGCCCCCCCCCCAA [CACACA_negctrl_site486]”: 11.1 ± 0.63; for “AATATGTAAATATGGGTGCTTTAAAATATATTCATT [GTGCAC_site9583]”: 11.1 ± 0.66.
With “ACTTATTTCGATATGTGTACTTAATATATATATTTA [XGTACX_site6616]”, the “gcPBM binding intensity (ln)” value was 7.89 ± 0.39.
The same measure for “TTTCACCATATAAACGTGCACACTACAAAAATATAT [CACACA_site2547]”: 11.1 ± 0.35; for TTATAAATAAAAAGAGTGCAATTATAAATATATATA: 10.1 ± 0.23; for “ATATATATATATATATGTACATATTGTATTAATTAT [XGTACX_site1919]”: 9.31 ± 0.11.
Next, “AAATATTATAGCACCACACACTTATTTTATTTATAT [CACACA_site7133]”: 10.8 ± 0.55.
Next, “TATGTATTTTTATGCACACATGCGTGGCTTATATAA [CACACA_site387]”: 10.9 ± 0.13.

These data come from the supplement of paper PMC11417369.
